Screening data: PubChem BioAssay, National Center for Advancing Translational Sciences (NCATS)
This is a sample that favours compounds with a hit; in the whole collection about 6% have one here.
CRE Fsk mod: CRE-bla signaling modulation under forskolin stimulation. CHO CRE-bla reporter (cAMP response element driving beta-lactamase), forskolin EC10, beta-lactamase ratio. Potency, µM (highest dose often 38.2 µM), most hits filed as activators. 2.5% of 71,000 active. AID 662; active = well fitted activation curve with a large enough effect in the signal ratio, with a control signal flat, not every such curve was filed as active; inconclusive = small, poorly fitted or top-dose-only effect, or effect the other way, or a change in a side signal; the % refers to the signal ratio
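AC50 values, positive or negative, reflect shifts in EC10 NKH 477-induced CRE-bla reporter activity in CHO cells. Incubation lasted 3 h at 37 °C before CCF4 substrate (2 h, room temperature) and ratiometric 460/530 nm reading.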
HEK293 cAMP cs: raises cAMP in parental HEK293 cells, TSHR agonist counter-screen; 2.5% of 73,000 active; Potency, µM (top dose mostly 57.1 µM), hits mostly activators; parental HEK293 CNG cAMP sensor, membrane potential fluorescence; also: nearly all actives have a fitted effect of over 55% in size
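Counterscreen for endogenous-receptor signalling: CNG-channel HEK 293 cells report cAMP rise by membrane depolarization. After 60 min dye equilibration with 100 uM RO 20-1724, compounds incubated 30 min before bottom-read fluorescence at 590 nm.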
TSHR ag: TSH receptor (human) agonism; P16473; 0.48% of 73,000 active; Potency, µM (doses to about 57.1 µM), most hits filed as activators; HEK293-CNG-TSHR cells (CNG channel as cAMP sensor), membrane potential dye, cAMP; active = well fitted activation curve with a large enough effect in the main read-out, with a control signal flat, not every such curve was filed as active; inconclusive = small, poorly fitted or top-dose-only effect, or a change in a side signal; inactive = no such curve, though single readings can be large or run the other way; reference of the percent scale not stated here;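 also: the control signal comes from parental cells without the receptor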
Target sequence (P16473 whole entry, looked up): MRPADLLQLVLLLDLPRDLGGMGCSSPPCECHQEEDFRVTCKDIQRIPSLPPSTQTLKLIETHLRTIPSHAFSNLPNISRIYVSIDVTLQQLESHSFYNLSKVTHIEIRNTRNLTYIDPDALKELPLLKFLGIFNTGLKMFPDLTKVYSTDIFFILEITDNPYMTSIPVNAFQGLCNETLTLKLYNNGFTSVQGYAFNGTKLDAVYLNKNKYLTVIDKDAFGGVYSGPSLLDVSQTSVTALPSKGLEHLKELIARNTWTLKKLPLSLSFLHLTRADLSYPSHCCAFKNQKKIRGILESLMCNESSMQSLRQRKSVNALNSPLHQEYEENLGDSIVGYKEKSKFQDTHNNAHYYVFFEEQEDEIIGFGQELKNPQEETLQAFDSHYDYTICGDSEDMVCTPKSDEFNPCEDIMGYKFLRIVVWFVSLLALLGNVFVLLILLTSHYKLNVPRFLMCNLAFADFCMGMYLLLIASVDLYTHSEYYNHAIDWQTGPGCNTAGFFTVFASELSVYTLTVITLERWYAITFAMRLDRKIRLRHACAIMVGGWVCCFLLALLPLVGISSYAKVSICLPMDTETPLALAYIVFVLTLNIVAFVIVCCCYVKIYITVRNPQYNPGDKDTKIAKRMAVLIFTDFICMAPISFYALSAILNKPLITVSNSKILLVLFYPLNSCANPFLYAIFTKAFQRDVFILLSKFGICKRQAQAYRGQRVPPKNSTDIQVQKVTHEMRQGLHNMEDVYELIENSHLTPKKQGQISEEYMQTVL
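cAMP rise detected as CNG-channel membrane depolarization by fluorescent dye (emission 590 nm), 30 min after compound, following 60 min dye loading containing 100 uM RO 20-1724 at room temperature. Cells: TSHR/CNG HEK 293, with parental CNG HEK 293 as control.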
ERK AVP block: blocks ERK signaling stimulated by vasopressin; HEK293-V1b, vasopressin-stimulated pERK AlphaScreen; Potency, µM (top dose mostly 57.5 µM), most hits filed as inhibitors; 0.99% of 72,000 active; AID 995; also: nearly all actives have a fitted effect of over 55% in size
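Overnight-seeded V1b-HEK293 cells in 1% FBS got compound, then vasopressin (25 nM final, 5 min, 37C), then lysis buffer. AlphaScreen detection of phospho-ERK; activity normalized to basal and full-stimulation controls.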
Of the large screens only hits and unclear results are named; the others gave an inactive call. Unless noted, calls follow the shape of the dose curve; as a rule, active = well fitted curve in the direction sought with a large enough effect; inconclusive = small, poorly fitted or top-dose-only effect, or another doubt; inactive = no such curve, though single readings can be large; an effect the other way counts as inactive or inconclusive.

COC(=O)c1nnn(-c2nonc2N)c1CSc1ccccn1	CRE Fsk mod inconclusive, HEK293 cAMP cs 32µM, TSHR ag inconclusive, ERK AVP block inconclusive
O=C(Nc1ccc(F)cc1Cl)c1ccc2c(=O)n3c(nc2c1)CCCCC3	none
COc1ccccc1C(c1nnnn1C(C)(C)C)N1CCCCCC1 (centres undefined)	none
O=C1c2ccccc2C(=O)c2c(O)c(O)cc(O)c21	ERK AVP block 32µM (no result: CRE Fsk mod, HEK293 cAMP cs, TSHR ag)
CCCCOC(=O)C1=C(C)Nc2ncnn2C1c1cc(OC)c(OC)cc1OC (centres undefined)	CRE Fsk mod 16µM
N#Cc1ccc(CN2CCCC3(CCN(C(=O)c4cnccn4)CC3)C2)cc1	none
C=CCn1c(SCc2cc(=O)n3ccsc3n2)nc2scc(C3CC3)c2c1=O	CRE Fsk mod 1.6µM, HEK293 cAMP cs inconclusive, TSHR ag inconclusive, ERK AVP block inconclusive
CC(=O)C1=C(C)NC(SCC(=O)c2ccccc2)=C(C#N)C1CC(C)C (centres undefined)	TSHR ag 10µM
CCc1ccccc1NC(=O)CSc1nc2n[nH]c(C)c2c(=N)n1-c1ccc(OC)cc1	CRE Fsk mod 2.5µM
CC(=O)c1ccc(NC(=O)C2CCN(S(=O)(=O)c3cccc4cccnc34)CC2)cc1	none
Oc1ccc(N2CCN(c3ncnc4sc5c(c34)CCC5)CC2)cc1	ERK AVP block inconclusive (no result: TSHR ag)
CCC[C@@H]1C[C@@]1(CCC)C(NC(=O)c1ccco1)c1ccc(Cl)cc1 (some centres undefined)	HEK293 cAMP cs 10µM, TSHR ag inconclusive
COc1cccc(-c2nc(NCCNC(C)=O)c3ccccc3n2)c1	CRE Fsk mod inconclusive, HEK293 cAMP cs inconclusive, TSHR ag inconclusive
CCCCNc1nc2ccccc2n1CC(=O)N1CCc2ccccc2C1	CRE Fsk mod inconclusive, HEK293 cAMP cs 2µM, TSHR ag inconclusive
CC(C)=CCC/C(C)=C/CO/N=C1/C[C@@H](O)[C@@H](O)[C@@H]2[C@@H]3C(=O)N(Cc4ccccc4)C(=O)[C@H]3CC[C@@H]12	none (no result: CRE Fsk mod)
CCc1c2c(nc3ccccc13)OC(C)C2 (centres undefined)	none
CCn1c2ccccc2c2nnc(SCC(=O)NC(CC(C)C)C(=O)OC)nc21 (centres undefined)	CRE Fsk mod 7.9µM
CC(=O)Nc1nc(NC(C)=O)c2[nH]c(CO)nc2n1	none
CCCc1c(OCCCOc2ccc(OCC(=O)O)cc2)ccc(CC=O)c1O	CRE Fsk mod 0.1µM, HEK293 cAMP cs inconclusive, TSHR ag inconclusive
COc1cccc(-n2nnc3c(=O)n(Cc4ccc(C)cc4)cnc32)c1	CRE Fsk mod inconclusive, HEK293 cAMP cs 15.8µM, TSHR ag inconclusive
O=c1[nH]ncc2c3ccccc3n(Cc3ccc(F)cc3)c12	TSHR ag 15.8µM (no result: CRE Fsk mod, ERK AVP block)
O=C(NCCN1CCCC1)c1ccc(-n2c(=O)c(=O)[nH]c3ccccc32)cc1	none (no result: CRE Fsk mod, ERK AVP block)
CCOc1ccc(C2=Nn3c(nnc3-c3ccc(OC)cc3)SC2)cc1	CRE Fsk mod 12.6µM, HEK293 cAMP cs inconclusive, TSHR ag inconclusive, ERK AVP block inconclusive
CCOC(=O)c1c(NC(=O)CN2CCCCC2)sc2c1CCCC2O (centres undefined)	CRE Fsk mod 10µM, HEK293 cAMP cs inconclusive, TSHR ag inconclusive
C#CCNc1nc(CC)nc2c1nnn2Cc1ccccc1F	CRE Fsk mod 10µM
O=[N+]([O-])c1ccccc1Nc1ccccc1	ERK AVP block 15.8µM
C=CCn1c2ccccc2c2nnc(SCN3C(=O)c4ccccc4C3=O)nc21	CRE Fsk mod inconclusive (no result: TSHR ag)
COc1ccccc1-n1c(=O)oc2ccc(Cl)cc2c1=O	ERK AVP block 20µM
CCOC(=O)c1c(NC(=O)Cn2nnc3ccccc32)sc2c1CCC(C)C2 (centres undefined)	CRE Fsk mod inconclusive
O=C(O)c1nnsc1-c1ccc(-c2snnc2C(=O)O)cc1	none
CCC(C)(C)n1nnnc1C(c1ccc(O)c(OC)c1)N1CCN(c2nc3ccccc3s2)CC1 (centres undefined)	HEK293 cAMP cs inconclusive, TSHR ag inconclusive
Cc1ccc(C(c2nnnn2CCc2ccccc2)N2CCSCC2)cc1 (centres undefined)	HEK293 cAMP cs 20µM, TSHR ag inconclusive
CCCn1c(NC(=O)c2ccc(Cl)c(S(=O)(=O)N3CCCC3)c2)nc2ccccc21	CRE Fsk mod inconclusive, HEK293 cAMP cs 15.8µM, TSHR ag inconclusive, ERK AVP block 3.16µM
O=C(NCCO)c1ccc(-n2c(=O)c(=O)[nH]c3ccccc32)cc1	none (no result: CRE Fsk mod, ERK AVP block)
O=c1c(-c2cc(F)cc(F)c2)nc2cnc(N3CCOCC3)nc2n1C[C@H]1CCCO1	CRE Fsk mod inconclusive
CCn1c2ccccc2c2nnc(SCC(=O)Nc3ncccn3)nc21	CRE Fsk mod 10µM
O=C(c1ccco1)N1CCC2(CC1)CN(c1cccc(-c3ccccc3)c1)C2	none
CCOc1c(OC)cccc1C1CC(=O)Nc2cc3c(cc21)OCCO3 (centres undefined)	TSHR ag 25µM
CCOC(=O)Nc1sc2c(c1C(=O)OCC)CCC2	none
COc1ccccc1-c1nnc2sc(-c3ccc(N(C)C)cc3)nn12	CRE Fsk mod 0.4µM (no result: TSHR ag)
Cc1nn(-c2ccccc2)c2sc(C(=O)N3CCc4ccccc4C3)cc12	CRE Fsk mod 3.98µM, HEK293 cAMP cs 20µM, TSHR ag inconclusive
CCOC(=O)c1oc2ccccc2c1NC(=O)c1ccccc1OC	CRE Fsk mod 2µM, HEK293 cAMP cs inconclusive, TSHR ag inconclusive
COc1ccc(C)cc1NC(=O)CSc1nnc(-c2ccccn2)n1Cc1ccco1	CRE Fsk mod 1.6µM, HEK293 cAMP cs 10µM, TSHR ag inconclusive
Cc1cc2ccccc2n1CCNC(=O)C1CC1	CRE Fsk mod 13µM, HEK293 cAMP cs inconclusive, TSHR ag inconclusive (no result: ERK AVP block)
Cc1ccc(OCC(=O)Nc2ccc(S(=O)(=O)Nc3onc(C)c3C)cc2)cc1	none (no result: TSHR ag)
CCCc1cc(=O)oc2cc3occ(C)c3cc12	CRE Fsk mod inconclusive, HEK293 cAMP cs inconclusive, TSHR ag inconclusive
CN(C)c1ncc2nc(CCc3ccccc3)c(=O)n(CCC#N)c2n1	CRE Fsk mod 4µM, HEK293 cAMP cs inconclusive, TSHR ag inconclusive
C=C1C(=O)OC2CC1C(OC(C)=O)CC(C)=CCCC(C)=CCC[C@@]2(C)O (some centres undefined)	none (no result: CRE Fsk mod, HEK293 cAMP cs, TSHR ag)
CCOc1cc(CN2CCSCC2)ccc1O	CRE Fsk mod inconclusive, HEK293 cAMP cs 0.0316µM, TSHR ag inconclusive
Cc1cc(NCCCN2CCOCC2)n2ncc(-c3ccc(Cl)cc3)c2n1	CRE Fsk mod 1.58µM
Cc1cc(C)cc([N+](=O)[O-])c1	TSHR ag inconclusive
CCC1CCCCN1CC(=O)Nc1cc(C)nn1-c1nc(C)cc(C)n1 (centres undefined)	CRE Fsk mod 2.5µM, HEK293 cAMP cs 25µM, TSHR ag inconclusive
C[C@@H](CN1CCC(Cc2ccccc2)CC1)[C@H](O)c1ccc(O)cc1	ERK AVP block inconclusive
O=C(C1CCN(S(=O)(=O)c2cccc3cccnc23)CC1)N1CCN(c2ccccn2)CC1	CRE Fsk mod inconclusive
